Reference: PubChem BioAssay

Each compound was assayed on Inhibin beta A chain (activin A) (assay: small molecules binding activin A – biochemical, small-molecule microarray, 635 nm fluorescence scan, primary screen (AID 1107;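 also: mouse activin A protein probed at 4.33 µg/mL on printed slides; score merges bound-protein fluorescence near 667 nm with spot signal-to-noise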)). Settings: INHBA, higher = more signal.

In order of falling composite z-score:
1. CCCC1(C(=O)OC)C=C2C(=C(C)C(=O)C2C)CN1 (stereo not given)  1.57
2. COC(=O)[C@@]1(Cc2ccc(F)cc2)[C@H]2c3cc(C(=O)N4CCCC4)n(Cc4ccc(C)c(F)c4F)c3C[C@H]2CN1C(=O)c1ccccc1  1.42
3. NCCCCCNC(=O)[C@@H]1C[C@@H]2C(=O)N[C@@H](CCCCN)C(=O)N2[C@@H]1c1ccc(O)cc1  1.32
4. CCN(CC)c1ccc(N2CC=CC34O[C@@H]5/C=C\CCCOC(=O)C5[C@H]3C(=O)N(C(C)CO)[C@@H]4C2=O)cc1 (stereo not given in full)  1.03
5. CCCCCCCCCCC(O)C1C=CC2C(=O)N(c3ccccc3)C(=O)C2N1Nc1ccc(C#N)cc1 (stereo not given)  1.02
6. CCOC(=O)C1=C[C@@H](C(C)(C)C)N(S(=O)(=O)c2ccc(C)cc2)[C@H]1c1cccc2ccccc12  0.997
7. COc1cc(NN2C(C(O)c3cc(OC)c(OC)c(OC)c3)C=CC3C(=O)N(C)C(=O)C32)cc(OC)c1OC (stereo not given)  0.93
8. CO[C@H]1O[C@H](CO)[C@@H](OC(=O)Nc2ccccc2)[C@H](OC(=O)c2cc3ccccc3[nH]2)[C@H]1OC(=O)c1cc2ccccc2[nH]1  0.9
9. NCCCCCNC(=O)[C@H]1C[C@H]2C(=O)N3CCC[C@H]3C(=O)N2[C@H]1c1cccc(OCCO)c1  0.896
10. Cc1ccc(C(C)CC(O)C2C=CC3C(=O)N(c4ccccc4)C(=O)C3N2Nc2ccccc2)o1 (stereo not given)  0.843
11. NC(=O)[C@H]1[C@@H]2C(=O)O[C@@H](c3ccccc3)[C@@H](c3ccccc3)N2[C@@H](c2ccc(OCCO)cc2)[C@]12C(=O)Nc1ccc(C#CCCO)cc12  0.779
12. CCCCC(CC)C(O)C1C=CC2C(=O)N(c3ccccc3)C(=O)C2N1Nc1ccccc1F (stereo not given)  0.744
13. CCCN1C(=O)[C@]2(Cc3ccccc31)N=C(c1ccc(OCCCO)cc1)O[C@@H]2c1ccccc1  0.72
14. O=C(Cc1ccccc1)[C@H]1C2C=CCCC(c3ccccc3)=C2CN1Cc1ccccc1 (stereo not given in full)  0.707
15. CC(C)C(CO)N1C(=O)[C@@H]2[C@H]3C(=O)OCC=C[C@H]3OC23C=CCN(c2ccc(Cl)cc2)C(=O)[C@@H]13 (stereo not given in full)  0.653
16. Cc1ccccc1C(O)C1C=CC2C(=O)NC(=O)C2N1Nc1ccccn1 (stereo not given)  0.605
17. COCC(=C=CC[C@H](O)c1ccc(CO)o1)CCO  0.569
18. CO[C@H]1O[C@H](CO)[C@@H](OC(=O)Nc2ccc(Br)cc2)[C@@H]2OC(=O)[C@@H](Cc3ccccc3)C/C=C/C[C@H](Cc3ccccc3)C(=O)O[C@@H]12  0.517
19. C=CCNC(=O)[C@@H]1[C@H]2C(=O)O[C@H](c3ccccc3)[C@H](c3ccccc3)N2[C@H](c2ccc(O)cc2)[C@@]12C(=O)N(C(=O)OCCOC)c1ccc(C#CC3=CCCCC3)cc12  0.492
20. C=CCNC(=O)[C@@H]1[C@H]2C(=O)O[C@H](c3ccccc3)[C@H](c3ccccc3)N2[C@H](c2ccccc2OCCO)[C@@]12C(=O)Nc1ccc(C#CCC(C(=O)OC)C(=O)OC)cc12  0.482
21. NC(=O)NCC#Cc1ccc2c(c1)[C@]1(C(=O)N2)[C@H](c2ccccc2OCCO)N2[C@H](c3ccccc3)[C@H](c3ccccc3)OC(=O)[C@H]2[C@@H]1C(=O)NC[C@H](O)c1ccccc1  0.472
22. CCCC[C@@H](O)C1=C(COC)C[C@H]2C(=O)N(Cc3ccccc3)C(=O)[C@H]2[C@H]1CO  0.44
23. CN(C)C(=O)[C@]1(CCC(=O)OC(C)(C)C)N=C(c2ccc(OCCCO)cc2)O[C@@H]1c1ccccc1CN=[N+]=[N-]  0.418
24. CCOC(=O)C=Cc1cccc(C)c1O  0.39
25. CCOC(=O)C[C@H]1[C@H](OC(=O)Cc2ccc3c(c2)OCO3)[C@@H](NC(=O)c2ccc3ccccc3n2)c2cc(OCCCO)ccc2N1C(=O)c1ccc2ccccc2n1  0.265
26. CCOC(=O)C[C@H]1[C@H](OC(=O)Cc2ccc3c(c2)OCO3)[C@@H](NC(=O)C2CCCCC2)c2cc(OCCCO)ccc2N1C(=O)c1ccccc1  0.193
27. C=C[C@H](C)[C@H](OC(=O)Nc1ccc(SC)cc1)c1ccc(OCCO)cc1  0.081
28. COC(=O)c1c(CC[C@@H](CO)NC(=O)N2CCC[C@H]2Cn2cc(C3(O)CCCCC3)nn2)oc(C(C)=O)c1C(=O)OC  0.0806
29. COc1ccc(C#Cc2ccc3c(c2)[C@]2(C(=O)N3)[C@H](C(=O)O)[C@H]3C(=O)O[C@H](c4ccccc4)[C@H](c4ccccc4)N3[C@@H]2c2ccc(O)cc2)cc1  0.0045
30. COCCOC(=O)N1C(=O)[C@@]2(c3ccccc31)[C@H](C(=O)NC[C@H](O)c1ccccc1)[C@H]1C(=O)O[C@H](c3ccccc3)[C@H](c3ccccc3)N1[C@@H]2c1ccc(O)cc1  -0.0795
31. COc1ccc(C#Cc2ccc3c(c2)[C@]2(C(=O)N3)[C@H](c3ccc(OCCO)cc3)N3[C@H](c4ccccc4)[C@H](c4ccccc4)OC(=O)[C@H]3[C@@H]2C(=O)NC[C@H](O)c2ccccc2)cc1  -0.177
32. CCOC(=O)[C@@H]1CCCCN1C(=O)C(=O)OC  -0.206
33. CC1CC/C=C\[C@H]2OC34C=CCN(C(C)C)C(=O)[C@H]3N(CCO)C(=O)[C@@H]4C2C(=O)O1 (stereo not given in full)  -0.372
34. CC(C)N1C(=O)C[C@@](C(=O)NC2CC2)(c2ccc([N+](=O)[O-])cc2)[C@H]1c1ccc(CO)cc1  -1.48
35. C#Cc1cc2ccccc2oc1=O  -1.73
